The whole screen tested about 2,300 compounds, of which about 1,500 (65%) were called active. So high a share suggests a set chosen from earlier hits. Not all results are given here. Unmarked numbers belong to inactive results.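 How the source made its calls: active means mean inhibition over three repeats above a set limit taken from the earlier primary screen (cut at about 30% in these data); inactive means the rest.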

In this assay the target is Platelet-activating factor acetylhydrolase 2, cytoplasmic (Homo sapiens) (UniProt Q99487). Kind of assay: PAFAH2 enzyme inhibitors, confirmation, biochemical, fluorescence polarization, human (AID 493030).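 Further: inhibitor blocks binding of rhodamine activity probe so polarization falls; 0% = enzyme with DMSO and 100% = wells lacking PAFAH2 protein.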 Conditions: recombinant PAFAH2, FP-rhodamine activity probe, at 3.39 µM, active compounds read high.
With `COc1cc(/C=C/C(=O)OCC(=O)Nc2cccc(Oc3ccccc3)c2)ccc1O`, the inhibition is 61.8% (active).
In the case of `O=C(O)c1ccccc1N=N/C(=N/Nc1cc(S(=O)(=O)O)ccc1O)c1ccccc1` it was 8.84%.
Next, `CC(C)(C)c1csc(NC2=NS(=O)(=O)c3ccccc32)n1`: 29.4%; `CCOc1ncccc1C(=O)OCC(=O)Nc1cccc(S(=O)(=O)N2CCCCCC2)c1`: 57.6% (active).
As to `CC(C)CNC(=O)COC(=O)/C=C/c1ccco1`, the inhibition was 70.3% (active).
Next, `COc1cc(C(=O)OCC(=O)NC23CC4CC(CC(C4)C2)C3)cc(OC)c1OC`: 67.7% (active); `O=C(c1cccnc1)N(c1cc2sc(=O)oc2c2ccccc12)S(=O)(=O)c1ccccc1`: 25%; `COc1cccc(NC(=O)COC(=O)/C=C/c2ccco2)c1`: 77.9% (active).
In the case of `O=C(Nc1nnc(SCc2c(Cl)cccc2Cl)s1)c1cccc([N+](=O)[O-])c1`, the inhibition is 52% (active).
Next, `CCC(C)c1ccc(NC(=O)COC(=O)C2CCCC2)cc1` (stereo not drawn): 21.6%; `COc1ccccc1CNC(=O)COC(=O)c1sc(C)nc1C`: 21%.
Turning to `COc1ccccc1Nc1nc(N)nc(CSC(=S)N2CCOCC2)n1`, the inhibition was 26.7%.
With `CCCCN1Cc2c(nc3cc(-c4ccccc4)[nH]n3c2=O)C1=O`, the inhibition was 5.46%.
In the case of `CC(=O)Nc1ccc(C(=O)OCC(=O)Nc2ccc([N+](=O)[O-])cc2C(F)(F)F)cc1` it was 34.5% (active).
In the case of `Oc1oc(-c2ccccc2Br)nc1/C=N/c1ccccn1` it was 52.6% (active); in that of `Cc1ccc(-c2nc3c(cnn3-c3ccccc3)c(=O)o2)cc1`, 44% (active); in that of `CC1CC1C(=O)OCC(=O)Nc1cccc(F)c1` (stereo not drawn), 83.6% (active).
On to `O=C(COC(=O)c1ccc(F)cc1)Nc1ccc2c(c1)OCO2`, for which the inhibition was 72.8% (active).
Take `Cc1cc(C(=O)COC(=O)C2CC2)c(C)n1-c1ccc(F)cc1`: the inhibition was 36.1% (active).
Next, `Cc1cnc(NC(=O)CSc2c(Cl)cccc2Cl)s1`: 21.7%.
In the case of `CC(C)c1ccc(NC(=O)COC(=O)c2ccc(CN3CCCC3=O)cc2)cc1` it was 66.8% (active); in that of `O=C(COC(=O)C1CC2C=CC1C2)Nc1ccccc1` (stereo not drawn), 69.6% (active); in that of `CCOC(=O)CCCN1CC(O)=C(c2nc3ccccc3s2)C1=N`, 28.1%.
For the compound `O=C(COC(=O)c1n[nH]c2ccccc12)Nc1ccccc1Br`, the inhibition was 38.6% (active).
In the case of `COc1ccc(C(=O)OCC(=O)c2ccc(Cl)s2)c(OC)c1OC`, the inhibition is 73.5% (active).
On to `COc1ccc(C(=O)OCC(=O)Nc2cccc(C(C)=O)c2)cc1OC`, for which the inhibition is 79% (active).
In the case of `O=C(COC(=O)/C=C/c1ccc(S(=O)(=O)N2CCCCCC2)cc1)NCc1ccccc1Cl` it was 24.4%.
With `CC(C)COC(=O)n1c(=O)oc2ccc(S(=O)(=O)N3CCCCC3)cc21`, the inhibition is 69.2% (active).
In the case of `Clc1ccccc1CSc1nnc(-c2ccco2)c(-c2ccco2)n1` it was 16.4%; in that of `Cc1cccc(C(=O)OCC(=O)Nc2ccc(F)cc2)c1`, 81.4% (active).
Take `COc1ccc(C(=O)ON=C2c3ccccc3-c3ccccc32)cc1OC`: the inhibition was 68.7% (active).
Regarding `N#Cc1cccc(NC(=O)COC(=O)c2ccccc2C(=O)c2ccc(Cl)c([N+](=O)[O-])c2)c1`, the inhibition was 34.2% (active).
Next, `Cn1cccc1C(=O)OCC(=O)c1ccc(Br)s1`: 21%.
In the case of `O=C(COC(=O)C12CC3CC(CC(O)(C3)C1)C2)NC12CC3CC(CC(C3)C1)C2` it was 77.7% (active); in that of `COc1ccc(C(=O)OCC(=O)NCC2CCCCC2)cc1S(=O)(=O)N1CCCc2ccccc21`, 60.8% (active).
Next, `Cc1c(Cl)cnc(NC(=O)COC(=O)C2CCCC2)c1Cl`: 15.8%; `COc1ccc(/C=C/C(=O)OCC(=O)NCc2cccs2)cc1OC`: 56.9% (active).
`COc1ccc(NC(=O)CC(NC(C)c2ccccc2)C(=O)O)cc1` (stereo not drawn): the inhibition was 1.53%.
Take `O=C(COC(=O)c1n[nH]c2ccccc12)NCc1ccccc1`: the inhibition was 28.3%.
Turning to `CC(=O)Oc1ccc(-c2nc3c(C)cccc3c(=O)o2)cc1`, the inhibition was 23.6%.
With `COc1cc(NC(=O)COC(=O)c2ccc([N+](=O)[O-])s2)cc(OC)c1OC`, the inhibition is 35.9% (active).
In the case of `CCC1OC(c2ccc([N+](=O)[O-])cc2)=Nc2ccccc21` (stereo not drawn) it was 13.7%; in that of `O=C(COC(=O)c1ccccc1Cl)NC1CCCCCCC1`, 70.3% (active); in that of `O=C(OCc1nc2ccccc2[nH]1)C1CCCCC1`, 51.7% (active).
For the compound `O=C(COC(=O)c1ccc2ncsc2c1)Nc1ccc(Cl)cc1`, the inhibition is 76.2% (active).
In the case of `O=C(COC(=O)c1ccccc1SCC(=O)NC1CCCCC1)NC1CCCCC1` it was 73.7% (active); in that of `CCN(CC)c1ccc(C(=O)OCC(=O)c2ccco2)cc1`, 40.6% (active).
In the case of `Cc1cc(C(=O)NNC(=O)c2ccccc2O)c(C)o1` it was 23.2%.
As to `CC1=NN(c2ccc(Cl)c(C(=O)O)c2)C(=O)/C1=C/c1ccc(-c2ccccc2[N+](=O)[O-])o1`, the inhibition is 27.5%.
Consider `COc1ccc(/C=N/N(C)C2=NS(=O)(=O)c3ccccc32)cc1OC`, for which the inhibition was 9.39%.
In the case of `COc1ccc(C2=NN(c3nc4ccccc4s3)C(=O)C2)cc1` it was 46.9% (active); in that of `O=C(COC(=O)/C=C/c1cccs1)NC1CCCCC1`, 87.9% (active); in that of `COc1ccc(C(=O)OCC(=O)NCCCc2ccccc2)cc1OC`, 53.5% (active).
In the case of `CCC(C)C(NC(=O)C1CCC(=O)N1C(=O)OCc1ccccc1)C(=O)NC(C(=O)N1CCCC1C(N)=O)C(C)CC` (stereo not drawn) it was 40.4% (active); in that of `COc1cc(/C=C/C(=O)OCC(=O)NCCCc2ccccc2)ccc1O`, 35.2% (active).
As for `CS(=O)(=O)c1ccc(Cl)c(NC(=O)COC(=O)c2cccc(S(=O)(=O)N3CCCC3)c2)c1`, the inhibition was 21.3%.
For the compound `CCS(=O)(=O)c1ccc(O)c(NC(=O)COc2ccc(Cl)cc2)c1`, the inhibition is 60.8% (active).
In the case of `Cc1ccc(/C=C/C(=O)OCC(=O)Nc2cccnc2Cl)cc1` it was 23.7%; in that of `C/C=C/C=C/C(=O)OCC(=O)Nc1ccc(Cl)cc1`, 82.9% (active).
`CCc1c(SCCC(=O)O)nc2ccccc2c1C`: the inhibition was -1.24%.
In the case of `Cc1ccc(S(=O)(=O)N(C)C)cc1NC(=O)COC(=O)/C=C/c1cccs1`, the inhibition was 51.7% (active).
In the case of `COCCNC(=O)/C(C#N)=C/c1cccc(OCc2ccccc2)c1` it was 12%; in that of `Cc1ccc(NC(=O)COC(=O)C2C3CC4OC(=O)C2C4C3)cc1Cl` (stereo not drawn), 76% (active); in that of `Cc1cccc(/C=N/NC(=O)CNc2cccc3ccccc23)n1`, 30.5% (active).
In the case of `CC(=O)c1c(C)[nH]c(C(=O)OCC(=O)NCCC(C)C)c1C` it was 22.4%; in that of `Cc1cc(C(=O)OCC(=O)Nc2ccccc2Cl)c(C)o1`, 31.5% (active).
As for `Cc1cc(C)cc(NC(=O)COC(=O)c2cc(C)oc2C)c1`, the inhibition was 61.5% (active).
Consider `O=c1oc(-c2ccccc2NS(=O)(=O)c2ccc(Cl)cc2)nc2ccccc12`, for which the inhibition was 76.7% (active).
`O=C(Nc1nnc(SCc2ccccc2Cl)s1)c1cccc([N+](=O)[O-])c1`: the inhibition is 22.6%.
Regarding `O=C(COC(=O)C1CCCCC1)Nc1ccc([N+](=O)[O-])cc1`, the inhibition was 40.8% (active).
For the compound `Cc1ccc(/C=C/C(=O)OCC(=O)NCc2ccc(Cl)cc2)o1`, the inhibition is 42.2% (active).
In the case of `Cc1ccc(NC(=O)COC(=O)C2CC2)cc1S(=O)(=O)N1CCOCC1` it was 61.3% (active).
`COc1ccc(/C=C/C(=O)OCC(=O)NC2CCCCCC2)cc1OC`: the inhibition is 79.4% (active).
With `O=C(ON=C1CCN(S(=O)(=O)c2ccccc2)CC1)c1ccc(Cl)cc1`, the inhibition is 87.2% (active).
In the case of `CC(NC(=O)COC(=O)c1ccc2c(c1)OCO2)c1ccccc1` (stereo not drawn) it was 45.8% (active); in that of `Cc1ccc2c(=O)oc(N(C)C)nc2c1`, 38.2% (active); in that of `Cc1ccc2c(c1)C1CN(C)CCC1N2C(=O)c1ccccc1NS(=O)(=O)c1ccc(F)cc1C` (stereo not drawn), 34.1% (active).
As to `O=C(COC(=O)c1ccc2c(c1)OCCO2)NCc1ccccc1Cl`, the inhibition was 78.9% (active).
In the case of `COCC1CCN(C(=O)c2ccc3oc(Cc4ccccc4)nc3c2)C1` (stereo not drawn) it was 40.8% (active).
In the case of `NC(=O)Nc1ccc(C(=O)OCC(=O)NC2CCCc3ccccc32)cc1` (stereo not drawn) it was 67.4% (active).
In the case of `O=c1oc(/C=C/c2ccccc2)nc2ccccc12` it was 79.7% (active); in that of `COc1ccc(OC)c(/C=C/C(=O)OCC(=O)Nc2ccc3c(c2)OCCO3)c1`, 48.2% (active).
On to `O=C(COC(=O)c1ccccc1)Nc1cccc(S(=O)(=O)N2CCOCC2)c1`, for which the inhibition is 33.4% (active).
Next, `O=c1[nH]n(-c2ccc([N+](=O)[O-])cc2)c(=O)c2ccccc12`: 32.6% (active); `CCc1ccc(C(=O)OCC(=O)NCC(F)(F)F)cc1`: 51.9% (active); `O=C(COC(=O)c1ccc([N+](=O)[O-])o1)NC12CC3CC(CC(C3)C1)C2`: 46.4% (active).
For the compound `O=C(COC(=O)/C=C/c1ccc(Br)o1)Nc1cccc(S(=O)(=O)N2CCOCC2)c1`, the inhibition is 26.4%.
Next, `O=C(COC(=O)c1cccnc1Cl)NC12CC3CC(CC(C3)C1)C2`: 74.8% (active); `O=C(COC(=O)c1cccs1)Nc1ccccc1Cl`: 55.6% (active).
Next, `COc1ccccc1CNC(=O)COC(=O)c1cccs1`: 41.8% (active); `COc1ccc(/C=C/C(=O)OCC(=O)Nc2cccc(Oc3ccccc3)c2)c(OC)c1`: 34.4% (active); `O=c1oc(-c2ccco2)nc2sc3c(c12)CCCCC3`: 34.2% (active).
Next, `Cc1cc(NC(=O)COC(=O)/C=C/c2ccc(C)o2)no1`: 14.1%; `O=C(Cc1ccc(S(=O)(=O)N2CCOCC2)s1)NCCOc1ccccc1F`: 30.5% (active); `O=C(COC(=O)c1ccccc1SCC(=O)N1CCCC1)Nc1ccccc1OC(F)F`: 25.9%.
`COc1cccc(C(=O)n2ccc(-c3cccs3)n2)c1`: the inhibition was 11.4%.
Next, `CCn1c(/C=N/NC(=O)c2ccc(OC)cc2)nc2ccccc21`: 6.41%.
Next, `COc1ccc(S(=O)(=O)N2CCOCC2)cc1NC(=O)CC1CC2CCC1C2` (stereo not drawn): 60.8% (active).

These data come from PubChem BioAssay AID493030 (The Scripps Research Institute Molecular Screening Center, 2011).
